# High-throughput results: PubChem BioAssay, National Center for Advancing Translational Sciences (NCATS)
# Shown are actives, neighbours in structure and some others; about 2.1% of the full set was active somewhere.
# Abeta rescue: compounds reversing amyloid beta toxicity in yeast; yeast expressing A-beta42, growth rescue, OD600, 48 h; response scale: 0% DMSO, 100% iron-clioquinol control; Potency, µM (highest dose often 46.1 µM), hits mostly activators; 410,000 compounds, 0.063% hits; further: nearly all actives have a fitted effect of over 55% in size
#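 Yeast growth medium received pinned compounds, then yeast cells expressing toxic A-beta were added; plates incubated at 30 C for 48 hr. Growth read as absorbance at 600 nm, normalized to DMSO and equimolar FeCl3 plus clioquinol controls.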
# FUS suppressor: FUS proteinopathy suppression in yeast; 390,000 compounds, 0.24% hits; Potency, µM (top dose mostly 76.6 µM), actives largely listed as activators; S. cerevisiae FUS-expressing, growth rescue, OD600, 24 h;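 further: plate controls were DMSO vehicle for no effect and reference control for full effect; nearly all actives have a fitted effect of over 55% in size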
#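 Quantitative HTS measuring growth restoration of FUS-toxic yeast. Galactose-induced cells (OD 0.005) were exposed 24hr at 30C to compounds at several concentrations, then absorbance at 600 nm was recorded.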
# aSyn yeast inh: alpha-synuclein toxicity inhibition in yeast | AID 652106 | Yeast expressing alpha-synuclein, growth rescue, BacTiter-Glo, 24 h | 370,000 compounds, 0.14% hits | Potency, µM (highest dose often 46.1 µM), for inactives: top-dose growth rescue (activation), actives largely listed as activators; further: % of control where 0% means no effect; nearly all actives have a fitted effect of over 65% in size
#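 Screening used galactose-induced yeast with toxic alpha-synuclein levels, exposed to compound for 24 hr at 30 deg C. Cell growth, read with BacTiter-Glo luminescence, gave the measured signal.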
# TDP43 rescue: TDP-43 toxicity inhibition in yeast | 410,000 compounds, 1.8% hits | TDP-43 expressing yeast growth rescue, BacTiter-Glo, 24 h | Potency, µM (titrated, usually from 46.1 µM), for the others: at the top dose growth rescue (activation), hits mostly activators; further: % of control where 0% means no effect; nearly all actives have a fitted effect of over 50% in size
#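 Yeast expressing TDP-43 (pregrown in raffinose, seeded at OD600=0.02 in galactose medium) exposed to compounds 24 hr at 30 deg C. Growth read by BacTiter-Glo luminescence; rescue of toxicity appears as increased signal.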
# Starred values were filed as active, the others as inactive; i = inactive; ? = inconclusive; nt = no result given. The call rests on the fitted dose curve; in most records, active means well fitted curve in the direction sought with a large enough effect; inconclusive means small, poorly fitted or top-dose-only effect, or another doubt; inactive means no such curve, though single readings can be large; an effect the other way counts as inactive or inconclusive. Potency means the concentration at half of the fitted maximal effect.
SMILES,Abeta rescue,FUS suppressor,aSyn yeast inh,TDP43 rescue
CCn1c(SCc2ccc(C(=O)OC)o2)nc2sc3c(c2c1=O)CCCC3,i,i,?,-10%
O=C(Cn1nc(-c2ccccc2)ccc1=O)NCc1ccc(F)cc1Cl,i,i,nt,26%
COc1cccc(N2CC(NC(=O)COc3ccc4ccccc4c3)CC2=O)c1 (stereo unspecified),?,i,nt,14µM*
O=C(NCc1ccccc1)c1cccc2c(-c3cccnc3)coc12,i,i,0%,?
N#Cc1ccc(NC(=O)c2nc(-c3ccccc3)n(-c3ccccc3)n2)cc1,i,i,-9%,-4%
O=C(Nc1ccc(F)c(Cl)c1)c1cc(C2CCCN(C(=O)C3CC3)C2)on1 (stereo unspecified),i,i,-8%,25µM*
COc1cccc(OCc2nc3c4cnn(-c5ccccc5)c4ncn3n2)c1,i,i,-7%,-17%
Cc1ccc(NC(=O)C2CCCC2)cc1S(=O)(=O)N1CCOCC1,i,i,-1%,13%
COc1cc(Nc2nc(SCC(=O)c3ccc(Cl)c(Cl)c3)nc3ccccc23)cc(OC)c1,i,i,nt,13µM*
Cc1ccc(C)c(S(=O)(=O)NCc2ccc(C(=O)N3CCCCCC3)cc2)c1,i,i,11%,0%
Nc1cc2c(cc1C(=O)c1cccc(Br)c1)OCCO2,i,i,-4%,14µM*
O=C1C2C3C=CC(C4CC34)C2C(=O)N1/N=C/c1ccc([N+](=O)[O-])o1 (stereo unspecified),i,i,6%,?
CC(/C=N/NC(=O)c1cc(-c2ccncc2)nc2ccccc12)=C\c1ccco1,i,28µM*,12%,-5%
Cc1ccc(C)c(OCCn2c(C3CC(=O)N(Cc4ccc(F)cc4)C3)nc3ccccc32)c1 (stereo unspecified),i,?,nt,35µM*
O=C(NCc1cccc(Cl)c1)c1cnc(N2CCOCC2)c2ccccc12,i,i,nt,0%
C=CCOc1c(Br)cc(CNc2ccc(NC(=O)C(C)C)c(OC)c2)cc1OCC,i,14µM*,10%,10%
O=C(c1ccc(CS(=O)Cc2ccccc2Cl)o1)N1CCN(c2cccc(Cl)c2)CC1 (stereo unspecified),i,?,?,15%
COc1ccc(CCn2c(N)c(C(=O)NCc3ccco3)c3nc4ccccc4nc32)cc1,i,nt,21%,18%
O=C(Nc1ccc2c(c1)OCO2)c1cc(C2CCCCN2C(=O)CCCc2ccccc2)on1 (stereo unspecified),i,i,7%,35µM*
Cc1cccc(C)c1NC(=S)NCCSc1ccc(Cl)cc1,i,i,6%,22µM*
CC(C)c1cnc2c(c1SCC(=O)Nc1cccc(F)c1)c(=O)n(C)c(=O)n2C,i,i,nt,35µM*
CCOC(=O)c1cc2c(C)n(-c3ccc(OCC)cc3)c(C)c2ccc1=O,i,nt,-14%,10%
CNC(=O)C(NC(=O)Nc1ccc(C)cc1)C(C)(C)C (stereo unspecified),i,i,-2%,-8%
c1ccc(Cn2ncc3c(Nc4ccccc4)ncnc32)cc1,i,i,-6%,13µM*
COc1ccc([C@H]2CC(=O)C=C(c3ccc(Cl)c(C(F)(F)F)c3)C2)cc1OC,i,?,0%,16µM*
SMILES,Abeta rescue,FUS suppressor,aSyn yeast inh,TDP43 rescue
Cc1ccc2nc(-c3cccc(Br)c3)cc(C(=O)NC3=NCCS3)c2c1,i,i,-26%,20µM*
C=CCn1c(CSCc2ccccc2)nnc1SCC(=O)N1CCN(c2ccccc2)CC1,i,nt,0%,20%
Cc1cc2c(c(Sc3ccccc3)n1)C(=O)OC2,i,i,nt,3.2µM*
COC(=O)CC1(c2cccc3ccccc23)C(=O)c2ccccc2C1=O,i,i,6%,22µM*
Cc1sc2ncn(CC(=O)N3CCN(c4ccc(F)cc4)CC3)c(=O)c2c1S(=O)(=O)N1CCC(C)CC1,i,i,nt,3%
COCCNc1nc(CSc2ccccc2)nc2sc(C)c(C)c12,i,i,8%,19%
Cc1cc(C)c(C(CC(=O)c2cccs2)C(C#N)C#N)c(C)c1 (stereo unspecified),i,i,1%,13µM*
CC(C)C(=O)N1CCN(c2nc3ccc(Cl)cc3s2)CC1,i,i,0%,?
O=C(Nc1ccccc1)C1Cc2c(-c3ccco3)ccnc2O1 (stereo unspecified),i,i,?,25µM*
O=C(C(=O)N1CCC(c2ccccc2)CC1)c1cccc([N+](=O)[O-])c1,i,i,?,?
O=S(=O)(c1ccc(Cl)c(Cl)c1)c1snnc1-c1ccccc1,i,i,-19%,13µM*
O=C(Nc1ccccc1-c1ccccc1)c1cnccn1,i,i,0%,18µM*
COC(=O)c1cnn2c3c(c(C)nc12)CCCC3,i,i,0%,-17%
O=C1CC(c2ccc(F)cc2)CC2=C1C=Nc1ccccc1N2 (stereo unspecified),i,i,-3%,22µM*
CC(=O)c1ccc(NC(=O)c2noc(C(C)C)c2[N+](=O)[O-])cc1,i,i,-13%,18µM*
CN(C)S(=O)(=O)Oc1ccc(C(=O)Nc2cccc(Cl)c2)cc1,i,i,-4%,-11%
CCOc1ccccc1C(=O)Nc1ccccc1O,i,i,-12%,14µM*
CNc1ccccc1C(C)(C)c1cc(-c2cccc([N+](=O)[O-])c2)no1,11µM*,i,8%,28%
COCCCNc1oc(-c2ccc(COc3ccccc3C)o2)nc1C#N,i,i,nt,16µM*
O=C(C1CC1)N1CCC(C(O)(c2ccccc2)c2ccccc2)CC1,i,i,-1%,-2%
CCNc1cc2c(cc1O)CCC1C2CCC2(C)C(O)CCC12 (stereo unspecified),i,nt,14%,?
CC(=O)NCC12CC3CC(C1)CC(C(=O)O)(C3)C2,i,i,-1%,-6%
COc1cccc(C(O)c2nc(-c3ccccc3OC)cs2)c1 (stereo unspecified),i,i,?,22µM*
CC[C@H](C)[C@@H]1NC(=O)[C@@H](CC(C)C)NC(=O)[C@H](C(C)C)NC(=O)[C@H]2CSSC[C@H](NC1=O)C(=O)N2,i,i,-3%,?
N#Cc1ccc(NC2c3ccccc3CC2O)cc1 (stereo unspecified),i,nt,11%,15%
CCC(C)c1ccc(NC(=S)NCCn2cc(Cl)cn2)cc1 (stereo unspecified),i,i,0%,0%
CCC(C)N=Cc1c(NCc2ccco2)nc2c(C)cccn2c1=O (stereo unspecified),i,i,2%,18µM*
COC(=O)[C@]1(Cc2ccccc2)N[C@H](c2ccc(-c3cccc(Cl)c3)cc2)[C@@H]2C(=O)N(C)C(=O)[C@@H]21,i,14µM*,27%,8%
CCOC(=O)c1[nH]c(C)c(C(=O)Nc2ccc(C)c(C)c2)c1C,i,i,-1%,?
COc1ccc(NC(=O)c2nc[nH]c2C(=O)N(C)Cc2ccccc2)cc1,i,i,14%,15%
